Bioassay records from PubChem BioAssay.
The list is not random: actives were taken first. Their share in the collection is about 6.1%.
DRD3 antagonist: qHTS of D3 Dopamine Receptor Antagonist: qHTS | AID 652054, 2013 | 360,000 compounds, 2.5% hits | max response, negative = inhibition, % | D3R cells, DiscoveRx beta-arrestin luminescence, antagonist mode; stronger effect = lower value; in the data active means max response below about -50%; inconclusive means no clear call, values can overlap the other calls; further: on the % scale 0 is the no-effect control and ±100 the full control effect
Target sequence (P35462 whole entry, looked up): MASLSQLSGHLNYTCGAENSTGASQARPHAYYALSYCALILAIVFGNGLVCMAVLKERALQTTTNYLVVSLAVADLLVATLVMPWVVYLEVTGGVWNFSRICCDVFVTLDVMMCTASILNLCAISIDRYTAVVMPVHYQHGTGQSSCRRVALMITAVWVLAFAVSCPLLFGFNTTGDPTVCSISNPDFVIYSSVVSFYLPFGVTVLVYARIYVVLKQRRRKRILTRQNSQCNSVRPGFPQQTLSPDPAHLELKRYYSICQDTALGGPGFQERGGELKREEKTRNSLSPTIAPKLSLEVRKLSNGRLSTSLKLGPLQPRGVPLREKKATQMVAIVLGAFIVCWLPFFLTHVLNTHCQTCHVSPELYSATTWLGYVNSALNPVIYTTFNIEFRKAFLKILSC
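Cells expressing the human receptor were seeded at 1500 cells/well, incubated overnight at 37 degrees C in 5% CO2, then exposed to library compounds with dopamine controls for 90 minutes at 37 degrees C before luminescent detection.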
DRD3 agonist: qHTS of D3 Dopamine Receptor Agonist: qHTS; 410,000 compounds, 0.58% hits; D3R DiscoveRx beta-arrestin cells, luminescence, 90 min; D(3) dopamine receptor (Homo sapiens), P35462; max activation, %; AID 652048, 2013; in the data active means max activation above about 30%; further: 0% is about no effect
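Agonist mode: compounds and dopamine controls were applied to plated cells for 90 min at 37 degrees C after an overnight attachment at 1500 cells/well. Luminescent read-out followed 30 - 60 minutes at room temperature with DiscoveRx detection reagent.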
D1 antagonist: Antagonist of Human D 1 Dopamine Receptor: qHTS. AID 504652, 2011. D(1A) dopamine receptor (Homo sapiens), P21728. 360,000 compounds, 3.2% hits. HEK293 TREx D1 cells, calcium flux, dopamine EC80; stronger effect = lower value. activity change, negative = inhibition, % at 10 µM; in the data active means activity change below about -30%; further: on the % scale 0 is the no-effect control and ±100 the full control effect
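Antagonism measured as reduced calcium response to an EC80 dopamine addition following 180 s compound pre-read; cells were inducible HEK293 Trex D1 plated overnight at 30 C, read kinetically at 1 cycle/sec.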
D1 potentiator: Potentiators of Human D1 Dopamine Receptor: qHTS. HEK293 TREx D1 cells, calcium flux, dopamine EC20 potentiation. potentiation, % at 10 µM. D(1A) dopamine receptor (Homo sapiens), P21728. 360,000 compounds, 0.036% hits; in the data active means potentiation above about 30%; further: 0% is about no effect
D1 agonist: Allosteric Agonists of the Human D1 Dopamine Receptor: qHTS; HEK293 T-REx D1 cells, calcium flux, agonist mode; 360,000 compounds, 1% hits; D(1A) dopamine receptor (Homo sapiens), P21728; AID 504660, 2011; activation, % at 2 µM; in the data active means activation above about 30%; further: 0% is about no effect
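Inducible HEK293 T-REx D1 cells, force-coupled to calcium signalling, were plated at 4000 cells/well with tetracycline and held overnight at 30 C. After no-wash calcium dye loading, compound-evoked calcium rise over 180 s flagged agonists.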
ERG-DNA inh: qHTS for Small Molecule Inhibitors of the ERG Ets/DNA interaction; Transcriptional regulator ERG (Homo sapiens), P11308; fluorescence polarization, His-ERG Ets domain / labelled DNA; 370,000 compounds, 0.028% hits; Potency, µM (highest dose often 76.9 µM), without a hit: at the top dose FP activity, negative = inhibition, actives largely listed as inhibitors; AID 624246, 2012; active means well fitted inhibition curve with a large enough effect in the polarisation, with a control signal flat; inconclusive means small, poorly fitted or top-dose-only effect, or effect the other way, or a change in a side signal; inactive means no such curve, though single readings can be large or run the other way; the % refers to the polarisation;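 further: polarization taken with two DNA probes labelled with fluorescein and Texas red; potency means the concentration at half of the fitted maximal effect; % of control where 0% means no effect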
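His-tagged ERG Ets domain (1 uM in the protein solution; 300mM KCl, 50mM Tris-HCl, 1mM EDTA, 1mM DTT, pH 7.5) received compound, then a probe mix of 5 nM fluorescein-DNA and 100nM Texas-615-DNA. Fluorescence polarization was read for both dyes.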
* = called active by the depositor; ? = inconclusive; . = no result given; ! = not confirmed by another sample.

SMILES	DRD3 antagonist	DRD3 agonist	D1 antagonist	D1 potentiator	D1 agonist	ERG-DNA inh
CN(C)C(CNC(=O)c1ccc(C2SCCS2)cc1)c1ccccc1 (stereo not drawn)	-53*	-26	-22	1	4	2%
COc1ccccc1N1CCN(C(=O)Cn2ncc3c(=O)oc4ccc(C)cc4c32)CC1	.	1	-4	-1	0	4%
CSc1nc(SCC(=O)NC(c2ccccc2)c2ccccc2)c2c3c(sc2n1)CN(C)CC3	-92*	-8	-1	1	2	-4%
Cc1ccc(CCNC(=O)c2cc(S(=O)(=O)N3CCCC3)cn2C)cc1	-145*	-1	-6	-7	2	-9%
CCC(C)Sc1cccc(-c2nc3ccccn3c2NCc2ccccc2)c1 (stereo not drawn)	97	33*	.	.	.	-8%
CCOC(=O)c1c(C)[nH]c(C)c1S(=O)(=O)N(C)CC(=O)NCc1cccc(Br)c1	4	2	-36*!	-2	1	-3%
CC(C)c1ccc(NC2CCCN(C(=O)CN3C(=O)CSC3=O)C2)cc1 (stereo not drawn)	12	8	-12	-4	1	-4%
Cc1ccc(C(c2nnnn2C(C)(C)C)N2CCN(C3CCCC3)CC2)cc1 (stereo not drawn)	-92*	-16	4	10	1	2%
O=C(/C=C/c1cccc(Br)c1)NC1CCN(Cc2ccccc2)CC1	-61*	-9	-4	-6	9	-5%
O=C(Nc1ccc(Cl)cc1)N[C@@H]1c2c(ccc3ccccc23)OC[C@@H]1CO	12	-7	.	.	.	5%
CCC[C@@H](CN1CCC[C@H]1CN1C(N)=NC[C@@H]1Cc1ccccc1)N1C[C@@H]([C@H](C)CC)N(CCc2ccc(Cl)c(Cl)c2)C1=N	-64*	-47	.	.	.	-2%
Fc1ccccc1N1CCN(CCCc2ccccc2)CC1	-92*	-20	-63*	-9	3	4%
O=S(=O)(Cc1ccc(Cl)cc1)N1CCN(Cc2ccc3c(c2)OCO3)CC1	11	2	-4	-3	1	0%
Cc1c(/C(O)=C2\C(=O)C(=O)N(CCCN(C)C)C2c2cccs2)cnn1-c1ccccc1 (stereo not drawn)	11	-2	.	.	.	-11%
Cn1nc(C(C)(C)C)cc1C(=O)N1CCCCC1c1cc(C(=O)NCc2ccc(F)cc2)no1 (stereo not drawn)	0	-2	.	.	.	.
Cc1cc(C)c2c(n1)sc1c(=O)n(Cc3ccccc3Cl)nnc12	-51*	3	-8	-4	0	10%
CCN1CCN(CCCNC(=O)c2ccc(/C=C3/Oc4ccccc4N(Cc4cccc(C)c4)C3=O)cc2)CC1	-24	-15	-37*	-2	39*	11%
CC(C)Oc1ccccc1C1CC(=O)Nc2cc3c(cc21)OCCO3 (stereo not drawn)	23	36*	3	3	0	-4%
O=C(O)c1ccc(OC2CSC2)cc1	-9	0	12	2	1	-8%
Cc1ccc(CN2CCC(c3nc4ccc(Cl)cc4[nH]3)CC2)cc1	-93*	-37	-31*	-6	19	.
Cn1ccsc1=NC(=O)c1ccccc1F	13	1	-5	-6	1	-3%
CC(=O)c1c(C)[nH]c(C(=O)OCc2cc(=O)n3cc(Br)ccc3n2)c1C	13	14	-7	-2	2	-1%
CC(=O)Nc1ccc(NC(=O)C2Cc3c(-c4ccc5c(c4)OCO5)ccnc3O2)cc1 (stereo not drawn)	-21	6	.	.	.	.
Cc1ccc(Cn2ccc(NC(=O)c3nn(C)cc3Cl)n2)cc1	-13	6	-1	-3	3	7%
O=[N+]([O-])c1ccc(P(=O)(Cc2ccccc2)c2ccccc2O)cc1 (stereo not drawn)	-14	-7	-34*	-6	0	2%
SMILES	DRD3 antagonist	DRD3 agonist	D1 antagonist	D1 potentiator	D1 agonist	ERG-DNA inh
Cc1ccc(OCC(O)CN2CCC(Cc3ccccc3)CC2)c(C)c1 (stereo not drawn)	-56*	-8	-6	-13	20	-9%
Cc1cccc(C)c1NC(=O)CN(C)C(=O)[C@H](C)NC(=O)c1ccco1	-14	-5	-80*	7	4	5%
CN(C)CCNC(=O)Cn1nc(-c2ccc(Cl)cc2)ccc1=O	1	-15	16	1	1	-10%
O=C(NCC(O)CO)c1ccc2[nH]c3ccccc3c2c1 (stereo not drawn)	10	6	-16	-2	0	1%
COc1ccc(OCCN2CCC(C(=O)NC(c3ccccc3)c3ccc4ccccc4n3)CC2)cc1 (stereo not drawn)	-102*	-13	.	.	.	.
O=C(Nc1cccc(F)c1)C1CCN(c2nnnn2-c2ccccc2)CC1	17	-1	-30*	-4	3	6%
COc1ccc(N2C(=O)c3ccccc3NC2c2ccc(OC)c(Cn3cc([N+](=O)[O-])cn3)c2)cc1 (stereo not drawn)	26	0	-38*	-9	0	-11%
CCc1cc(C(=O)NNC(=S)Nc2ccccc2C)cs1	-97*	-6	-5	0	0	0%
Cc1cc(-c2nn(-c3ccccc3F)cc2CN2CCN(c3ccccn3)CC2)c(C)s1	-79*	-19	2	1	1	-11%
O=C(NCc1nnnn1-c1ccc(F)c(F)c1)c1ccc2ccccc2c1	-11	-12	-17	-7	2	0%
NC[C@@H]1O[C@H](C23CC4CC(CC(C4)C2)C3)Cc2c1ccc(O)c2O	31	88*	-78*	-5	118*	1%
C=CCn1c(SCC(=O)N(CC)CC)nc(O)cc1=O	-4	-4	-2	1	3	-4%
CCNc1ccccc(-c2ccc3ccccc3n2)c1=O	3	1	-1	-3	9	-3%
O=C(c1ccc2c3c(cccc13)CC2)C1CCCN(Cc2ccc(OCCO)cc2)C1 (stereo not drawn)	-97*	-1	-2	-5	27	11%
O=C(Nc1ccc(C(F)(F)F)cc1Cl)c1ccc(Cn2cc(Br)cn2)o1	-75*	-1	3	5	7	.
COc1ccc(-c2noc(CCC(=O)NCC3CCCO3)n2)cc1 (stereo not drawn)	2	3	2	0	3	10%
CCOc1ccc(N(CC(=O)NCc2ccccc2Cl)S(=O)(=O)c2c(C)noc2C)cc1	-2	-6	13	-4	6	1%
Cc1cccc(-n2nc(C(=O)Nc3ccccc3)n3c(=O)cc(-c4ccccc4)nc23)c1	19	5	-4	1	0	-4%
O=C(O)c1ccc(N2C(=O)CSC2=S)cc1	-4	8	.	.	.	135%
O=c1cc(-c2ccc(O)c(O)c2)oc2ccc3ccccc3c12	17	3	-1	-3	-1	-4%
Fc1cccc(Cc2c(C3CCCCC3)nc3c4ccccc4ccn23)c1	0	-17	.	.	.	.
